Measured values reported in PubChem BioAssay (NCATS).
Where “and” joins values, the source holds several entries; their conditions need not be identical. Equal entries are not always repeated. Results filed as inconclusive are left out. Calls of active or inactive are those of the source. Unless noted, calls come from the whole dose curve; as a rule, active = well fitted curve in the direction sought with a large enough effect; inconclusive = small, poorly fitted or top-dose-only effect, or another doubt; inactive = no such curve, though single readings can be large; an effect the other way counts as inactive or inconclusive. Where a SMILES comes first, the peptide text is derived from it. The star is where a group is joined. Cbz = O=C(OCc1ccccc1)*

How the values were obtained:
[1] = target: Cellular tumor antigen p53 (Homo sapiens) (UniProt P04637); experiment: Primary qHTS for small molecule compounds that upregulate eGFP-tagged delta133p53alpha (in N-terminal) cells. (AID 2060322); settings: NCI-H358 eGFP-delta133p53alpha fluorescence, 24 h; activation: stronger effect = higher value;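 note: cells pre-induced with doxycycline then dosed without doxycycline; series mostly up to about 56 µM; 0% = DMSO vehicle and 100% = reference activator; nearly all actives have a fitted effect of over 75% in size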
Cellular tumor antigen p53 (Homo sapiens), sequence (P04637 whole entry, looked up): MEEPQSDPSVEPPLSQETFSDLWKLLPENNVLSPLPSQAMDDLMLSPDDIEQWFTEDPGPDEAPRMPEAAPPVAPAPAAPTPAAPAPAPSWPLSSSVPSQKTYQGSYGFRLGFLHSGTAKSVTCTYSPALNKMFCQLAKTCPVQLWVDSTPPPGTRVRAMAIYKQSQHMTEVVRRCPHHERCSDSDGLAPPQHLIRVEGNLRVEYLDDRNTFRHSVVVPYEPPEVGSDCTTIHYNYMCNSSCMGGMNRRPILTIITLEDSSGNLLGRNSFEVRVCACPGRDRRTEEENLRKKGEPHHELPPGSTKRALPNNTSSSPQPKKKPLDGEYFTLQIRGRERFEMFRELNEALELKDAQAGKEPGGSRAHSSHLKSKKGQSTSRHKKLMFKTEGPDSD
Procedure, shortened: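 NCI-H358 cells pre-induced 24 h with 10 ng/ml doxycycline for eGFP-delta133p53alpha, plated dox-free and exposed 24 h at 37C to titrated compounds. Fixed, Hoechst-stained; gated GFP peak intensity by laser scanning cytometry, normalized to DMSO (0%) and 57.5 uM 5-azacytidine (100%).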

[2] = target: Cellular tumor antigen p53 (Homo sapiens) (UniProt P04637); experiment: Primary qHTS for small molecule compounds that upregulate eGFP-tagged delta133p53alpha (in C-terminal) cells. (AID 2060324);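 note: 0% = DMSO wells and 100% = 57.5 µM 5-azacytidine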
Procedure, shortened: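 Concentration-response screen: compounds titrated onto pre-induced NCI-H358 D133p53a-eGFP cells, incubated one day, fixed with 3.5% PFA. Per-cell GFP peak intensity was gated, then normalized against intraplate controls.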

[3] = target: Aldehyde dehydrogenase, mitochondrial (Homo sapiens) (UniProt P05091); experiment: qHTS for Inhibitors of the Aldehyde Dehydrogenase Family (ALDH2) Validation screens (AID 2061302; active = well fitted inhibition curve with a large enough effect; title and protocol of this record describe different tests;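 note: plate controls were DMSO vehicle for no effect and maximal DPI positive control response for full effect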)
[4] = target: Retinaldehyde dehydrogenase 3 (Homo sapiens) (UniProt P47895); experiment: qHTS for Inhibitors of the Aldehyde Dehydrogenase Family (ALDH1A3) Validation screen (AID 2061312); note: % is set by controls: 0 for no effect and ±100 for the full control effect; nearly all actives have a fitted effect of over 45% in size

Cn1c(=O)[nH]c2ncn(C)c2c1=O
inactive: activation [1] -21.1% | Potency [2] | Potency [3] | Potency [4]

CCOC(=O)N1CCC(=C2c3ccc(Cl)cc3CCc3cccnc32)CC1
inactive: activation [1] 20.9% and 5.49% | Potency [2] | Potency [3] | Potency [4]

FC(F)(F)c1ccccc1-n1ccnc1
inactive: activation [1] 8.47% and -16.2% | Potency [2] | Potency [3] | Potency [4]

COC(=O)C(C)(N)Cc1ccc(O)cc1 (centres undefined)
inactive: activation [1] -5.7% | Potency [2] | Potency [3] | Potency [4]

CC(C)(C)NCC(O)COc1cccc2[nH]c(=O)[nH]c12 (centres undefined)
inactive: activation [1] -2.8% | Potency [2] | Potency [3] | Potency [4]

c1cnc2c(c1)ccc1cccnc12
inactive: activation [1] -78.4% | Potency [2] | Potency [3] | Potency [4]

CC(C)[C@H](NC(=O)OCc1ccccc1)C(=O)N[C@H](C=O)Cc1ccccc1 (Cbz-Val-Phe-aldehyde)
inactive: activation [1] -5.34% | Potency [2] | Potency [3] | Potency [4]

CC(C)C[C@H](NC(=O)[C@H](O)[C@H](N)Cc1ccccc1)C(=O)O
inactive: activation [1] 3.56% | Potency [2] | Potency [3] | Potency [4]

c1ccc(-c2ccccn2)nc1
inactive: activation [1] -21.2% | Potency [2] | Potency [3] | Potency [4]

NCCCNCCSP(=O)(O)O
inactive: activation [1] 5.02% and 16.3% | Potency [2] | Potency [3] | Potency [4]

CCNC(=O)N1CCN(CCCC(c2ccc(F)cc2)c2ccc(F)cc2)CC1
inactive: activation [1] -22% and -43.5% | Potency [2] | Potency [3] | Potency [4]
